{
  "source": "PubChem BioAssay (NCATS)",
  "note": "Records with an inconclusive call do not appear. Entries that show only a call come without a potency. Calls of active or inactive are those of the source. Calls come from the whole dose curve; as a rule, active = well fitted inhibition curve with a large enough effect; inconclusive = small, poorly fitted or top-dose-only effect; inactive = flat fitted curve, though single readings scatter. Potency is the fitted concentration of half-maximal effect.",
  "data": [
    {"test_system": "HB3", "test": "qHTS profiling for inhibitors of Plasmodium falciparum proliferation (AID 504749); note: nearly all actives have a fitted effect of over 60% in size", "settings": "P. falciparum in erythrocytes, SYBR Green DNA, 72 h; series mostly up to 28.7 µM", "how_it_was_run": "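P. falciparum-infected erythrocytes (0.3% parasitemia, 2.5% hematocrit final) were exposed to compounds for 72 h at 37 C in 5% CO2, then lysed with SYBR Green buffer overnight at room temperature; parasite DNA fluorescence was normalized to artemisinin and DMSO controls.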", "values": [
      {"smiles": "CN1CCC[C@@H]1CCO[C@](C)(c1ccccc1)c1ccc(Cl)cc1", "Potency": "inactive"},
      {"smiles": "CN1CCC(OC(c2ccccc2)c2ccccc2)CC1", "Potency": "inactive"},
      {"smiles": "CN1CCN(c2cc3c(cc2F)c(=O)c(C(=O)O)cn3-c2ccc(F)cc2)CC1", "Potency": "inactive"},
      {"smiles": "CC(C)(C)CC(C)(C)c1ccc(O)c(-n2nc3ccccc3n2)c1", "Potency": "11.2 µM (active)"},
      {"smiles": "CCCCCN=C(N)N/N=C/c1c[nH]c2ccc(OC)cc12", "Potency": "3.16 µM (active)"},
      {"smiles": "O=C(NC1CCN(CCc2c[nH]c3ccccc23)CC1)c1ccccc1", "Potency": "inactive"},
      {"smiles": "Cc1ncc(CO)c(C=O)c1O", "Potency": "inactive"},
      {"smiles": "O=C(O)CCc1nc2ccccc2[nH]1", "Potency": "0.0089 µM (active)"},
      {"smiles": "O=S(c1cc(Cl)cc(Cl)c1O)c1cc(Cl)cc(Cl)c1O", "Potency": "0.0032 µM (active)"},
      {"smiles": "CN1CCN(C2=Nc3ccccc3Sc3ccc(Cl)cc32)CC1", "Potency": "inactive"},
      {"smiles": "CN1CCN(c2c(F)cc3c(=O)c(C(=O)O)cn4c3c2SCC4)CC1", "Potency": "inactive"},
      {"smiles": "CCN(CC)CCOC(=O)C1(c2ccccc2)CCCC1", "Potency": "inactive"},
      {"smiles": "CN1CCc2cccc3c2[C@H]1Cc1ccc(O)c(O)c1-3", "Potency": "11.2 µM (active)"},
      {"smiles": "NC(N)=NN=C(/C=C/c1ccc([N+](=O)[O-])o1)/C=C/c1ccc([N+](=O)[O-])o1", "Potency": "2.24 µM (active)"},
      {"smiles": "CNCCCCOc1ccccc1Cc1ccccc1", "Potency": "inactive"},
      {"smiles": "O=C(CCN1CCN2CCCC2C1)N1c2ccccc2Sc2ccc(Cl)cc21", "note": "(configuration not stated)", "Potency": "inactive"},
      {"smiles": "O=C1C(O)=C(O)C(=O)C(O)=C1O", "Potency": "inactive"},
      {"smiles": "O=[N+]([O-])c1cccc(S(=O)(=O)NCCNS(=O)(=O)c2cccc([N+](=O)[O-])c2)c1", "Potency": "inactive"},
      {"smiles": "CC1CCc2c(N3CCC(O)CC3)c(F)cc3c(=O)c(C(=O)O)cn1c23", "note": "(configuration not stated)", "Potency": "inactive"},
      {"smiles": "OC(C#CCN1CCCC1)(c1ccccc1)c1ccccc1", "Potency": "inactive"},
      {"smiles": "CN(C)CCOC(c1ccc(Cl)cc1)c1ccccn1", "note": "(configuration not stated)", "Potency": "inactive"},
      {"smiles": "COc1ccccc1N1CCN(CCCCNC(=O)c2ccc(-c3ccc(C(C)=O)cc3)cc2)CC1", "Potency": "inactive"},
      {"smiles": "CO[C@]12C[C@@H](COC(=O)c3cncc(Br)c3)CN(C)[C@@H]1Cc1cn(C)c3cccc2c13", "Potency": "inactive"},
      {"smiles": "CN1CCN(CCC(=O)N2c3ccccc3Sc3ccc(C(F)(F)F)cc32)CC1", "Potency": "inactive"},
      {"smiles": "CC(C)(C)NC[C@H](O)COc1nsnc1N1CCOCC1", "Potency": "3.55 µM (active)"},
      {"smiles": "CN(C)CCN1C(=O)c2ccccc2N(C)c2ccccc21", "Potency": "inactive"},
      {"smiles": "CCN(CC)CCOc1ccccc1C(=O)CCc1ccccc1", "Potency": "inactive"}
    ]}
  ]
}
